SRC3 TRFRET art: TR-FRET detection interference compounds, artefact control for PPARgamma SRC-3 recruitment agonists, biochemical, TR-FRET ratio; TR-FRET artefact counter-screen, PPARgamma/SRC-3 format; active compounds read high; TR-FRET ratio at 8 µM; 0.39% of 99,000 active; AID 1048, 2008; in the data active = TR-FRET ratio above about 2000
SRC1 TRFRET art: TR-FRET detection interference compounds, primary screen, artefact control for PPARgamma SRC-1 recruitment agonists, biochemical, TR-FRET emission ratio. TR-FRET detection artefact counter-screen; active compounds read high. TR-FRET ratio at 8 µM. 0.34% of 99,000 active. AID 1051, 2008; in the data active = TR-FRET ratio above about 2300
PPARg SRC-2 ag: agonists of PPARg-SRC-2 recruitment, primary screen, biochemical, HTS | PPARgamma LBD-SRC-2 recruitment | activation, % at 8 µM | 0.34% of 200,000 active
SRC2 TRFRET art: TR-FRET signal artefacts, primary screen, artefact control for PPARgamma SRC-2 agonist project, biochemical | TR-FRET artefact counter-screen; active compounds read high | TR-FRET ratio at 8 µM | 0.4% of 200,000 active; in the data active = TR-FRET ratio above about 2000
PPARg SRC1 recr: PPARgamma agonists recruiting SRC-1 coactivator, primary screen, biochemical; activation, % at 8 µM; 0.41% of 200,000 active; PPARgamma-SRC-1 coactivator recruitment biochemical assay; Peroxisome proliferator-activated receptor gamma (Homo sapiens), P37231; in the data active = activation above about 19%
PPARg SRC-3 ag: PPARgamma agonists recruiting SRC-3 coactivator, primary screen, biochemical | activation, % at 8 µM | biochemical PPARgamma/SRC-3 coactivator recruitment assay | 0.26% of 200,000 active | Peroxisome proliferator-activated receptor gamma (Homo sapiens), P37231; in the data active = activation above about 23%
PPARg SRC2 conf: agonists of PPARgamma SRC-2 coactivator recruitment, confirmation, biochemical, HTS; shares compounds with PPARg SRC-3 ag; biochemical SRC-2 recruitment by PPARgamma; activation, % at 8 µM; 52% of 790 active; AID 1297, 2008
PPARg SRC1 ag: PPARgamma agonists recruiting SRC-1 coactivator, confirmation, biochemical | PPARgamma–SRC-1 coactivator recruitment biochemical assay | activation, % at 8 µM | AID 1300, 2008 | 43% of 790 active | shares compounds with PPARg SRC-3 ag; in the data active = activation above about 20%
PPARg SRC3 conf: PPARgamma-driven SRC-3 coactivator recruitment agonists, confirmation, biochemical; activation, % at 8 µM; 29% of 790 active; biochemical PPARgamma-SRC-3 coactivator recruitment, agonist mode; shares compounds with PPARg SRC-3 ag; in the data active = activation above about 24%
Target sequence (P37231 whole entry, looked up): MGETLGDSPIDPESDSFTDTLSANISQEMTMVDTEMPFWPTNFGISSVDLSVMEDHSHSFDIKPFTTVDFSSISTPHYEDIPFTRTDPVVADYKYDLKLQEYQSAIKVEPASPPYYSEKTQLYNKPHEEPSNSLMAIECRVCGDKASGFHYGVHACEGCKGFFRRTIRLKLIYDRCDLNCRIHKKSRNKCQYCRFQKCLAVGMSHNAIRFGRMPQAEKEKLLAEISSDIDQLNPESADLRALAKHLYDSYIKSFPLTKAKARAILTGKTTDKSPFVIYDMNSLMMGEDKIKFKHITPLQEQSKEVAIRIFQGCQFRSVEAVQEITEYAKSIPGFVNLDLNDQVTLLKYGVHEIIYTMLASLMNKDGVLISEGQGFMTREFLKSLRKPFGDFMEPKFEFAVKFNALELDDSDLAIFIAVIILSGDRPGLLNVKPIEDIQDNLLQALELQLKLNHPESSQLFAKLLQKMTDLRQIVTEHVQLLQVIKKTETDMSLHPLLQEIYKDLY
Target sequence (Q9Y6Q9 whole entry, looked up): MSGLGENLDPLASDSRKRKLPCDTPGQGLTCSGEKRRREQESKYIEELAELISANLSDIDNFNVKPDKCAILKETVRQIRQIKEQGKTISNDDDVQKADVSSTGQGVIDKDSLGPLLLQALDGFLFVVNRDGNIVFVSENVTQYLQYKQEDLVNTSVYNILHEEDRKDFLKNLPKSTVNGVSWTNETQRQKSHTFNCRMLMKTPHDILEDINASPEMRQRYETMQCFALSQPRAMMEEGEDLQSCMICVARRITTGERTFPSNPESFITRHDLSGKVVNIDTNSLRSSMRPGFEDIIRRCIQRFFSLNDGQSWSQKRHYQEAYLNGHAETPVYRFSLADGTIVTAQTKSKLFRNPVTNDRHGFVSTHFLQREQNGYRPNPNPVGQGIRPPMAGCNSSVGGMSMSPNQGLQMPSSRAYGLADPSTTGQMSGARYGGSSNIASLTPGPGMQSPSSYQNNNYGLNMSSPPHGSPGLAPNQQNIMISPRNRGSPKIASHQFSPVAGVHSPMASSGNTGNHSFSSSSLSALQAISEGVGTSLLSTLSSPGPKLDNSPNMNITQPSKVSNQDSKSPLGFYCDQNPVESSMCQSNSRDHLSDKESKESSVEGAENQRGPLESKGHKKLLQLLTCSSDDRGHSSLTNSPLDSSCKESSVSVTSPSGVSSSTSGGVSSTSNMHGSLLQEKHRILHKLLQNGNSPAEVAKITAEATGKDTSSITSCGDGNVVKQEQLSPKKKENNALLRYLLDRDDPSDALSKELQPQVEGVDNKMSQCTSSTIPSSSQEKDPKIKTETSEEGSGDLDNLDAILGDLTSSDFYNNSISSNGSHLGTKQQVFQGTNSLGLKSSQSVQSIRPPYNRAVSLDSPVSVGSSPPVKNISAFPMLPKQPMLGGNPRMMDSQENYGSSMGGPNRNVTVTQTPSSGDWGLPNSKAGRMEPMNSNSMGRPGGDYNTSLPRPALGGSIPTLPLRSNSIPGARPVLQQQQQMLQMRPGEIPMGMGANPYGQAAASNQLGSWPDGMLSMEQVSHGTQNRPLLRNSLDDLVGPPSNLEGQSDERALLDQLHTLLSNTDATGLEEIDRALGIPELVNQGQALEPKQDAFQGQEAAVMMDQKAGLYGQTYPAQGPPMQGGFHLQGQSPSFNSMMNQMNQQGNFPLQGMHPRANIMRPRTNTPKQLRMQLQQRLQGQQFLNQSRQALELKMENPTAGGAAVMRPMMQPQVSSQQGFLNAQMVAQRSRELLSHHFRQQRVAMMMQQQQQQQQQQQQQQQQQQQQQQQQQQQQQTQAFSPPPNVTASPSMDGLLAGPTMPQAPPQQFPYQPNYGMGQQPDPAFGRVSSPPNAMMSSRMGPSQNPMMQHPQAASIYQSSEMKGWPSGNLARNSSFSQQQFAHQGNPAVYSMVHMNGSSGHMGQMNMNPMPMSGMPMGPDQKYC
Numbers stand for hits; n = inactive; x = no result shown. The list is not random: actives were taken first. Their share in the collection is about 0.84%. Rule as the data show it, unless noted: active = activation above about 22%; inactive = the rest.

SMILES | SRC3 TRFRET art | SRC1 TRFRET art | PPARg SRC-2 ag | SRC2 TRFRET art | PPARg SRC1 recr | PPARg SRC-3 ag | PPARg SRC2 conf | PPARg SRC1 ag | PPARg SRC3 conf
CCOc1ccccc1-c1n[nH]c(=S)o1 | x | x | 39 | 2292 | 28 | 50 | 43 | 30 | 28
CCOC(=O)c1[nH]c2cc(OC)c(OC)cc2c1N | x | x | 25 | n | n | n | n | n | n
CN(C)c1ccc(-c2nn3c(-c4ccc(Cl)cc4Cl)nnc3s2)cc1 | n | n | n | n | n | n | x | x | x
COc1ccc(NC(=O)c2c(NC(=O)CNCC(C)C)sc3c2CCC3)c(OC)c1 | n | n | n | n | n | n | x | x | x
O=C(CSc1c2c(nc3cc(Cl)ccc13)CCCC2)NCCCN1CCOCC1 | 2060 | n | 26 | n | 25 | n | n | n | n
O=C(Cn1cnc2ccccc2c1=O)NCc1cccs1 | n | n | n | n | n | n | x | x | x
O=C(CSc1nnnn1Cc1ccccc1)NCCc1ccccc1 | n | n | n | n | n | n | x | x | x
COc1ccc2c(c1)Sc1ccccc1N2 | n | n | n | n | 27 | n | n | n | n
COc1ccc(CC(=O)NCc2nnc(SCCOc3ccccc3)n2C)cc1 | x | x | n | n | 19 | n | n | n | n
CCN(CC)C(=O)c1cn(CCC#N)nc1-c1ccc2c(c1)OCCO2 | n | n | n | n | n | n | x | x | x
O=S(=O)(/N=C(/Nc1ccccn1)c1ccc(Cl)cc1)c1ccc(Cl)cc1 | n | n | n | n | n | n | x | x | x
N#Cc1c(N)nc(SCC(=O)NCc2ccc3c(c2)OCO3)c(C#N)c1-c1cccs1 | x | x | n | n | n | n | x | x | x
CCOC(=O)c1c(OCC)[nH]c2c1cc(O)c1ccccc12 | x | x | n | n | 19 | n | n | n | n
Cc1ccc(NC(=S)NCc2ccc3c(c2)OCO3)cc1C | n | n | n | n | n | n | x | x | x
O=S(=O)(Cc1ccc(Cl)cc1)c1ncc(CO)n1Cc1ccccc1 | n | n | n | n | n | n | x | x | x
COc1cccc2cc(C(=O)C3=C(O)C(=O)N(Cc4ccco4)C3c3cccnc3)oc12 (centres undefined) | x | x | 26 | 2226 | 27 | 40 | 23 | n | n
CCC(CC)C(=O)Nc1nnc(-c2cccs2)s1 | x | x | n | n | n | n | x | x | x
COC(=O)c1ccc2c(c1)NC(=O)C(N1CCCC1)S2 (centres undefined) | x | x | n | n | n | n | x | x | x
O=c1c(Cc2ccc(Cl)cc2Cl)c(O)ccn1CCCN1CCOCC1 | n | n | n | n | n | n | x | x | x
O=C(Nc1nc(-c2cccs2)c(C(=O)C(F)(F)F)s1)c1ccco1 | 3363 | 3540 | 61 | 3022 | 41 | 37 | 37 | 22 | 25
O=C(/C=C/c1ccc([N+](=O)[O-])cc1)N(c1ccccn1)C1CCCCC1 | n | n | n | n | n | n | x | x | x
CCC(CC)NC(=O)CO/N=C/c1ccccc1OC(F)F | n | n | n | n | n | n | x | x | x
Cc1ccccc1Nc1nc(-c2ccccc2)c(C(=O)Nc2cccnc2)s1 | 2456 | 2835 | 26.5 | 1978 | 24.5 | n | 44.0 | 35.8 | 26.4
CCOc1ccccc1OCCCC(=O)Nc1sccc1C(N)=O | n | n | n | n | n | n | x | x | x
O=c1oc(-c2ccco2)nc2c1cnn2-c1ccccc1 | x | x | n | n | 20.4 | n | n | n | n
SMILES | SRC3 TRFRET art | SRC1 TRFRET art | PPARg SRC-2 ag | SRC2 TRFRET art | PPARg SRC1 recr | PPARg SRC-3 ag | PPARg SRC2 conf | PPARg SRC1 ag | PPARg SRC3 conf
O=c1c2cn[nH]c2nc(SCc2cc(=O)n3cc(Br)ccc3n2)n1-c1ccc(Br)cc1 | 2853 | 3354 | 36 | 2457 | 33 | n | 28 | n | n
CC1C2NC(=O)N(Cc3ccccc3)C1(C)Oc1ccccc12 (centres undefined) | n | n | n | n | n | n | x | x | x
Cc1cc(C2C(C#N)=C(N)Oc3n[nH]c(C)c32)c(C)s1 (centres undefined) | x | x | n | n | n | n | x | x | x
O=C(O)c1ccc2c3c(cccc13)C(=O)N(c1ccccc1)C2=O | n | n | n | n | n | n | x | x | x
O=C(O)c1cc(-c2ccc3c(c2)OCO3)nc2ccc(Br)cc12 | 2538 | 2873 | 31.0 | 2330 | 32.9 | 22.6 | n | n | n
O=C(Nc1nnc(-c2ccco2)s1)C1CCN(S(=O)(=O)c2ccc(Cl)cc2)CC1 | x | x | n | n | 34 | 36 | 24 | n | n
CCn1c(SCC(=O)Nc2cc3oc4ccccc4c3cc2OC)nnc1-c1cccs1 | x | x | 25.9 | n | n | n | n | n | n
O=[N+]([O-])c1cc(Br)c(O)c(C=Nc2ccc(N3CCOCC3)cc2)c1 | 2532 | 2849 | 64 | 2845 | 61 | 45 | n | n | n
CCN(Cc1ccncc1)C(=O)C1CCN(S(=O)(=O)c2cccs2)CC1 | x | x | n | n | n | n | x | x | x
CC1C(=O)N(c2ccc(S(=O)(=O)N(C)C)cc2)C1(/C=C/c1ccccc1)C(=O)NC1CCCC1 (centres undefined) | n | n | n | n | n | n | x | x | x
Oc1cc2c(cc1O)C1c3ccc(O)c(O)c3OCC1(O)C2 (centres undefined) | n | n | n | n | 27.1 | n | n | n | n
O=c1cc(-c2ccc3c(c2)OCO3)oc2ccccc12 | n | 2778 | 27 | 2211 | 33 | n | n | n | n
CCOC(=O)C1=C(C)OC(N)=C(C#N)C1c1cc2cc(C)ccc2nc1N1CCCCC1 (centres undefined) | x | x | 40 | 2305 | 38 | 62 | 62 | 44 | 42
O=C(Cc1ccccc1)Nc1cccc(N2C(=O)C=CC2=O)c1 | n | n | n | n | n | n | x | x | x
Cc1cccc(-n2c(-c3ccco3)n[nH]c2=S)c1 | 2283 | 2623 | 28 | 2124 | 25 | 23 | 35 | 25 | 26
Cc1cc(C)c2cc(C#N)c(N3CCCN(S(=O)(=O)c4ccccc4)CC3)nc2c1 | x | x | n | n | n | n | x | x | x
COc1ccc(-c2nc(SCC(=O)NC3CCCC3)c(-c3ccc(OC)cc3)[nH]2)cc1 | n | n | 24 | n | n | n | n | n | n
COc1ccc(-n2c(-c3ccco3)n[nH]c2=S)cc1 | x | x | n | n | 21.7 | n | n | n | n
Cc1ccc(/C=[N+](\[O-])c2ccc(N(C)C)cc2)c2nsnc12 | n | n | n | n | 27 | n | n | n | n
